Activity calls are given as the source filed them.
Legend:
[1] = tested on: XIP peptide (Xip251-270) binding; assay: XIP fragment 251-270 binding compounds – biochemical, small-molecule microarray, fluorescence 635/667 nm, 0.1 µg/mL protein, primary screen (AID 1182); conditions: fluorescent protein binding, 635 nm, higher = more signal, called active from +8 up or from −8 down
XIP peptide (Xip251-270) = assay: compounds binding XIP fragment 251-270 – biochemical, small-molecule microarray, fluorescence 635/667 nm, 0.5 µg/mL protein, primary screen (AID 1183); conditions: fluorescence 635 nm, higher = more signal
[2] = blood-stage malaria parasite viability loss – strain 3D7, DAPI fluorescence, 100 nL, primary screen (AID 1184);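 further: parasites grown inside human red blood cells in medium with human serum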; conditions: P. falciparum 3D7 growth, 3 d, higher = more signal
[3] = target: Homeobox protein Hox-A13 (Mus musculus) (UniProt Q62424); assay: disruptors of Hoxa13 oligonucleotide interaction – biochemical, fluorescence polarization, labeled oligonucleotide, primary screen (AID 1185); conditions: Hoxa13:DNA binding, 15 min, higher = more signal, called active from +8 up or from −8 down
Sequence of Homeobox protein Hox-A13 (Mus musculus) (Q62424 whole entry, looked up): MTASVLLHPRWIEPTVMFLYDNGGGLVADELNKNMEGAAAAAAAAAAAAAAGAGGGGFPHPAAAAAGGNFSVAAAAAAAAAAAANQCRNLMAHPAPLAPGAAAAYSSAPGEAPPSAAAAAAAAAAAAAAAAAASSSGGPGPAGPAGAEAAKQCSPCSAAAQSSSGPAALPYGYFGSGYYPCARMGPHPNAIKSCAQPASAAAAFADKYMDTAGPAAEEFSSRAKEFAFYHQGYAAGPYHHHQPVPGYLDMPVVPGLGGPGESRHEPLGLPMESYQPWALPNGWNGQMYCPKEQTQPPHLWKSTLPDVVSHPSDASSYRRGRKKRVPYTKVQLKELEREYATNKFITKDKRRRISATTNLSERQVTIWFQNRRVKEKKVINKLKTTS

Row | SMILES | composite z-score [1] | composite z-score (XIP peptide (Xip251-270)) | z-score [2] | z-score [3]
1 | COC(=O)[C@H](C)NC(=O)CCC1CC(OC(=O)NCc2cccc3ccccc23)CC2(CCCC(COC(=O)NCCCN3CCCC3=O)O2)O1 (stereo partly specified) | 1.17 (inactive) | 0.582 | -0.529 | -3.27 (inactive)
2 | CCOC(=O)CCN1C(=O)[C@H]2[C@H]3[C@H](O)[C@H](O)CC(=NNC(=O)OCC)[C@H]3CC[C@H]2C1=O | 3.24 (inactive) | -0.397 | -1.58 | -4.5 (inactive)
3 | CCCNC(=O)OC[C@H]1O[C@H](CCON=C[C@@H](NS(=O)(=O)c2ccc(C)cc2)[C@H](C)C=CCC(=O)OC)C=C[C@@H]1Oc1ccc(OC)cc1 | -0.349 (inactive) | -0.501 | -0.862 | -4.48 (inactive)
4 | CC(=O)OC[C@H]1O[C@@H](ON=C2[C@H]3CCn4c(=O)n(-c5ccccc5)c(=O)n4[C@H]3[C@H](O)[C@@H]3O[C@H]23)[C@H](OC(C)=O)[C@@H](OC(C)=O)[C@@H]1OC(C)=O | -0.455 (inactive) | 0.292 | -0.541 | -4.07 (inactive)
5 | COc1ccc(COC(=O)NN=C2C[C@@H](O)[C@@H](O)[C@@H]3[C@@H]4C(=O)N(C[C@@H]5CCCO5)C(=O)[C@@H]4CC[C@@H]23)cc1 | -0.155 (inactive) | 0.744 | -0.0701 | 0.903 (inactive)
6 | COC(=O)[C@@H]1CC[C@H](C)[C@@H](c2ccc(Br)cc2)N1C[C@@H](O)CN=[N+]=[N-] | -0.193 (inactive) | -0.03 | -0.877 | -3.81 (inactive)
7 | COc1ccc(O[C@H]2C=C[C@@H](c3ccccc3)O[C@@H]2CO)cc1 | 0.0493 (inactive) | 0.546 | -0.672 | -1.6 (inactive)
8 | COC(=O)[C@H](C)NC(=O)CCC1CC(OC(=O)NCc2ccc3c(c2)OCO3)CC2(CCCC(COC(=O)NCCc3ccc(Cl)cc3)O2)O1 (stereo partly specified) | 0.0239 (inactive) | 0.375 | -1.97 | -5.07 (inactive)
9 | COC(=O)[C@@H]1CC[C@H](C)[C@@H](c2ccc(Br)cc2)N1 | 1.53 (inactive) | -0.381 | 0.165 | -0.164 (inactive)
10 | C=CC[C@@H]1C=C[C@H](ON=C[C@@H](NS(=O)(=O)c2ccc(C)cc2)[C@H](C)C=CCC(=O)OC)[C@@H](CO)O1 | 0.278 (inactive) | 0.463 | -0.174 | -4.66 (inactive)
11 | COC(=O)[C@@H]1CC[C@H](C)[C@@H](c2ccc(C)cc2)N1C(=O)c1ccc(C=NO[C@@H](C)c2cc(-c3c(C)cc(C)cc3C)no2)cc1 | -0.274 (inactive) | 0.511 | -0.225 | 0.492 (inactive)
12 | CO[C@@H](C(C)C)[C@@H](C)C1OC(=O)CC1O (stereo partly specified) | 0.51 (inactive) | 0.129 | -1.69 | 0.186 (inactive)
13 | CC(C)=CCCC(C)=CCON=C1C[C@@H](O)[C@@H](O)[C@@H]2[C@@H]3C(=O)N([C@@H](C)c4ccccc4)C(=O)[C@@H]3CC[C@@H]12 | 0.0439 (inactive) | 0.242 | -0.81 | -1.3 (inactive)
14 | COC(=O)[C@H](C)NC(=O)CCC1CC(OC(=O)NCc2ccc3c(c2)OCO3)CC2(CCCC(COC(=O)NCc3ccccc3)O2)O1 (stereo partly specified) | 0.361 (inactive) | 0.554 | -1.75 | -2.47 (inactive)
